# Shown are actives, neighbours in structure and some others; about 6.8% of the full set was active somewhere.
# C diff growth = blocks growth of Clostridium difficile; growth activity, negative = inhibition, % at 16 µg/mL (by protocol); hit rate 0.25% among 86,000; Clostridium difficile clinical isolate growth, OD600, 24 h; active compounds read low;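 active = mean growth activity at or below -80% and every replicate also at or below -80%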;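 note: 0% = DMSO wells and -100% = levofloxacin 16 µg/mL wells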
# T cruzi growth = inhibitors of T. cruzi proliferation | hit rate 5.9% among 77,000 | AID 624255 | inhibition, % at 8.34 µM | T. cruzi beta-gal in NIH3T3, GalScreen luminescence, 90 h;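 active = mean inhibition above about 93%, with at least 55% of replicates each passing it, limit read from the data, passing the limit was not always enough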
# Pf Dd2 inh = inhibitors of Plasmodium falciparum Dd2 growth | P. falciparum Dd2 growth, SYBR Green, 72 h; active compounds read low | activity change, % at 10 µM | hit rate 2.3% among 94,000 | AID 1159554; in the data active = activity change below about -80%
# Active calls of the source: *; / = no result given; ! = a repeat was not active.
SMILES,C diff growth,T cruzi growth,Pf Dd2 inh
C[C@@H]1CN([C@H](C)CO)C(=O)c2cc(NS(=O)(=O)c3cccs3)ccc2O[C@@H](C)CCCCO[C@H]1CN(C)S(=O)(=O)c1ccccc1,-30,/,-19
O=C(C[C@@H]1CC[C@@H](NC(=O)C2CCOCC2)[C@@H](CO)O1)NCc1ccncc1,1,/,21
O=C(C[C@@H]1C[C@H]2c3cc(NC(=O)NC4CCCCC4)ccc3O[C@H]2[C@@H](CO)O1)NCc1ccccc1,/,52,-10
Cc1ccc(S(=O)(=O)Nc2ccc3c(c2)C(=O)N([C@@H](C)CO)C[C@@H](C)[C@H](CN(C)Cc2ccc4c(c2)OCO4)OCCCC[C@H](C)O3)cc1,0,72,-67
COC(=O)C[C@@H]1CC[C@H]2[C@H](COc3ccc(NC(=O)c4cccc(F)c4)cc3C(=O)N2C)O1,0,8,2
N#Cc1cccc(-c2ccc(C3[C@@H]4CN(Cc5ccccc5)C[C@H]3N4)cc2)c1 (stereo not given in full),34,/,-91*!
CCC(=O)N1C[C@@H](C)[C@@H](OC)CN(C)C(=O)c2cc(NC(=O)c3cc(C)on3)ccc2OC[C@@H]1C,/,15,/
C[C@@H]1CN([C@@H](C)CO)C(=O)c2cc(NC(=O)Nc3ccc(F)cc3)ccc2O[C@@H](C)CCCCO[C@H]1CN(C)C(=O)c1ccccc1,7,68,54
COc1cccc(S(=O)(=O)N2CCCCN3[C@@H](CO)[C@@H](c4ccc(C#CCC(C)C)cc4)[C@@H]3C2)c1,2,93,-84*
C[C@H]1CN([C@@H](C)CO)C(=O)Cc2cc(NC(=O)C3CCCCC3)ccc2O[C@@H]1CN(C)Cc1ccc(C(=O)Nc2ccccc2N)cc1,14,/,-88*
COc1ccc(NC(=O)N2CC[C@@H]3[C@H]2c2cc(Br)ccc2N(C)[C@@H]3CO)cc1,-100*,66,1
COc1ccccc1-c1ccc2c(c1)[C@@H]1[C@@H](CCN1S(=O)(=O)c1ccccc1F)[C@H](CO)N2,34,88,-29
COc1ccc2c3c([nH]c2c1)[C@H](CO)N(S(C)(=O)=O)CC31CN(C(=O)Cc2cccnc2)C1,-2,/,-50
Cc1noc(C)c1NC(=O)N(C)C[C@@H]1OCCCC[C@H](C)Oc2ccc(NC(=O)NC(C)C)cc2C(=O)N([C@@H](C)CO)C[C@@H]1C,2,/,-33
CC(C)NC(=O)N[C@@H]1CC[C@H](CCNS(=O)(=O)c2ccc(Cl)cc2)O[C@H]1CO,-6,-124,-10
O=C(NCC1CC1)[C@H]1[C@H](CO)[C@H]2Cn3c(cccc3=O)[C@H]2N1CCC(F)(F)F,-3,-3,7
C[C@H](CO)N1C[C@H](C)[C@@H](CN(C)C(=O)C2CC2)OCc2ccccc2-c2c(n(C)c3ccccc23)C1=O,6,89,-22
C[C@@H]1CN([C@H](C)CO)C(=O)Cc2cc(NS(=O)(=O)c3cccs3)ccc2O[C@@H]1CN(C)Cc1ccc(C(=O)Nc2ccccc2N)cc1,8,/,-86*
CN(C)C(=O)[C@@H]1[C@@H](CO)[C@@H]2Cn3c(ccc(-c4ccccc4)c3=O)[C@H]1N2CC1CCCC1,-2,87,5
C[C@H](CO)N1C[C@H](C)[C@H](CN(C)C(=O)C2CCCCC2)Oc2ncc(C#CCc3ccccc3)cc2C1=O,18,80,-49
CN(C)CC#Cc1cccc(-c2nc(C(=O)N[C@@H]3CCN(Cc4ccccc4)C3)cc3c2[C@H](CCO)N(S(=O)C(C)(C)C)C3)c1 (stereo not given in full),1,/,-85*
O=C([C@@H]1[C@@H](CO)[C@@H]2Cn3c(ccc(-c4cccc(F)c4)c3=O)[C@@H]2N1Cc1cocn1)N1CCCCC1,-1,83,-7
COc1cccc(NC(=O)N2[C@@H](CO)[C@@H](c3ccccc3)[C@@H]2CNC(C)C)c1,13,74,-89*
COc1ccc(NC(=O)N(C)C[C@H]2Oc3c(NC(=O)CCCCCC(=O)Nc4ccccc4N)cccc3C(=O)N([C@H](C)CO)C[C@H]2C)cc1,5,/,-87*
CS(=O)(=O)N1[C@H](C#N)[C@H](c2ccccc2-c2ccccc2)[C@H]1CO,-10,/,-94*
SMILES,C diff growth,T cruzi growth,Pf Dd2 inh
COc1ccc(CN2CC3(CCN(C(=O)c4ccccc4)CC3)c3c([nH]c4cc(OC)ccc34)[C@@H]2CO)cc1,1,/,-88*
OC[C@@H]1[C@H](c2ccc(-c3ccc(F)cc3)cc2)[C@H](CNC2CCCC2)N1CCC(F)(F)F,23,/,-89*
COc1ccc(S(=O)(=O)N(C)C[C@@H]2OCCCC[C@H](C)Oc3ccc(NC(=O)Nc4cccc5ccccc45)cc3C(=O)N([C@H](C)CO)C[C@@H]2C)cc1,1,82,-57
COc1cccc(-c2ccc([C@H]3[C@H](CO)N4C(=O)CN(C(=O)C5CCCCC5)C[C@@H]34)cc2)c1,7,/,-16
COc1ccccc1S(=O)(=O)N(C)C[C@@H]1OCc2ccccc2-c2c(n(C)c3ccccc23)C(=O)N([C@H](C)CO)C[C@@H]1C,-6,82,-94*
N#C[C@H]1[C@@H](c2ccc(C3=CCCCC3)cc2)[C@H](CO)N1C(=O)NC1CCCC1,37,/,15
COc1ccc(CN(C)C[C@H]2Oc3ccc(NS(=O)(=O)c4ccc(C)cc4)cc3CC(=O)N([C@@H](C)CO)C[C@H]2C)cc1,-12,/,18
C[C@H]1CN([C@@H](C)CO)C(=O)Cc2cc(NC(=O)Nc3ccc(C(F)(F)F)cc3)ccc2O[C@@H]1CN(C)C(=O)Nc1ccc2c(c1)OCO2,4,/,-93*
C[C@@H]1CN([C@H](C)CO)S(=O)(=O)c2ccc(C#Cc3ccccn3)cc2O[C@@H]1CN(C)C,-6,/,36
C[C@H](CO)N1C[C@H](C)[C@@H](CN(C)C(=O)Nc2cccc(Cl)c2Cl)OCc2ccccc2-c2ccccc2C1=O,4,/,-84*
O=C(C[C@@H]1CC[C@H]2[C@@H](COC[C@H](O)CN2Cc2ccc(C(F)(F)F)cc2)O1)NCCc1ccccc1,83,/,-1
Cc1ccc(S(=O)(=O)N[C@@H]2C=C[C@H](CC(=O)NCCc3ccncc3)O[C@H]2CO)cc1,-1,45,13
O=C(C1CCCCC1)N1C[C@H]2[C@@H](c3ccccc31)[C@H](CO)N2Cc1ccccc1Cl,6,48,-16
C[C@H](CO)N1C[C@H](C)[C@H](CN(C)C(=O)NC2CCCCC2)Oc2ccc(NC(=O)NC3CCCCC3)cc2C1=O,-5,4,3
Cc1noc(C)c1NC(=O)Nc1cccc2c1O[C@H](CN(C)CC1CC1)[C@H](C)CN([C@H](C)CO)C2=O,1,-24,14
C[C@H]1CN([C@@H](C)CO)C(=O)Cc2cc(NC(=O)Cc3ccccc3)ccc2O[C@H]1CN(C)Cc1ccc(C(=O)Nc2ccccc2N)cc1,-4,/,-86*
Cc1ccc(S(=O)(=O)Nc2ccc3c(c2)C(=O)N([C@@H](C)CO)C[C@H](C)[C@@H](CN(C)S(=O)(=O)c2ccccc2)OCCCC[C@@H](C)O3)cc1,-6,85,-76
COc1ccc2c3c([nH]c2c1)[C@H](CO)N(C(=O)c1cccc(F)c1)CC31CCN(C(=O)c2ccccc2)CC1,-10,/,-39
COc1ccc2c3c([nH]c2c1)[C@H](CO)N(Cc1cccnc1)CC31CN(C(=O)CN(C)C)C1,-10,/,7
Cc1noc(C)c1C(=O)N(C)C[C@H]1OCc2ccccc2-c2c(n(C)c3ccccc23)C(=O)N([C@H](C)CO)C[C@@H]1C,0,19,16

# Screens from PubChem.
